# Screens: PubChem, The Scripps Research Institute Molecular Screening Center
# IDE act: activators of human insulin-degrading enzyme in cells; P14735; HEK cells, FAbeta-B cleavage, fluorescence polarization; 0% vehicle, 100% cell-free pure enzyme wells; activation, % at 5.96 µM; 340,000 compounds, 0.073% hits;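 active = activation above the mean of all tested compounds plus 3 SD, set per screening campaign, cut at about 17% in these data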
# IDE inh: cellular human IDE inhibition; inhibition, % at 5.59 µM; HEK cells, FAbetaB cleavage, fluorescence polarization; 320,000 compounds, 0.41% hits; P14735; AID 434962;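 active = percent inhibition above the average of all tested compounds plus 3 SD, set per screening campaign, cut at about 16% in these data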;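 also: IDE supplied by intact live HEK cells; FP after avidin binding of uncleaved biotin substrate so inhibition keeps polarization high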
# NOD2-RIPK2 inh: NOD2-RIPK2 protein interaction inhibition; CHO BLA complementation NOD2-RIPK2, CCF4 ratio; 360,000 compounds, 0.38% hits; inhibition, % at 4.98 µM; O43353; in the data active = inhibition above about 21%
# TLR4 MyD88 comp: TLR4-MyD88 interaction inhibition in cells; O00206+Q99836; HeLa CL3-4 TLR4/MyD88 BLA complementation, FRET ratio; inhibition, % at 8.4 µM; 200,000 compounds, 0.18% hits; AID 861; in the data active = inhibition above about 25%
# TLR9-MyD88 block: TLR9-MyD88 interaction inhibition | CHO BLA complementation TLR9-MyD88, CCF4 FRET ratio | inhibition, % at 4.98 µM | 340,000 compounds, 0.21% hits;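 active = inhibition above the mean over all tested compounds plus 3 SD, cut at about 21% in these data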
# Target sequence (Q99836 whole entry, looked up): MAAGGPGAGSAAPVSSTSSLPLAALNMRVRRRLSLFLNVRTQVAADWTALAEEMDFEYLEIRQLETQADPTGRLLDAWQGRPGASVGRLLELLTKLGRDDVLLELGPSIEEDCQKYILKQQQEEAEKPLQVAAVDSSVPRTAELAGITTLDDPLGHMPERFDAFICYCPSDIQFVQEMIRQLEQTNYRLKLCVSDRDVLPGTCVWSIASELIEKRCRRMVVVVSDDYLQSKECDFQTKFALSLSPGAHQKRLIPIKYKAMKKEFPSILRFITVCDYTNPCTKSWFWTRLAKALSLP
# Target sequence (Q9NR96 whole entry, looked up): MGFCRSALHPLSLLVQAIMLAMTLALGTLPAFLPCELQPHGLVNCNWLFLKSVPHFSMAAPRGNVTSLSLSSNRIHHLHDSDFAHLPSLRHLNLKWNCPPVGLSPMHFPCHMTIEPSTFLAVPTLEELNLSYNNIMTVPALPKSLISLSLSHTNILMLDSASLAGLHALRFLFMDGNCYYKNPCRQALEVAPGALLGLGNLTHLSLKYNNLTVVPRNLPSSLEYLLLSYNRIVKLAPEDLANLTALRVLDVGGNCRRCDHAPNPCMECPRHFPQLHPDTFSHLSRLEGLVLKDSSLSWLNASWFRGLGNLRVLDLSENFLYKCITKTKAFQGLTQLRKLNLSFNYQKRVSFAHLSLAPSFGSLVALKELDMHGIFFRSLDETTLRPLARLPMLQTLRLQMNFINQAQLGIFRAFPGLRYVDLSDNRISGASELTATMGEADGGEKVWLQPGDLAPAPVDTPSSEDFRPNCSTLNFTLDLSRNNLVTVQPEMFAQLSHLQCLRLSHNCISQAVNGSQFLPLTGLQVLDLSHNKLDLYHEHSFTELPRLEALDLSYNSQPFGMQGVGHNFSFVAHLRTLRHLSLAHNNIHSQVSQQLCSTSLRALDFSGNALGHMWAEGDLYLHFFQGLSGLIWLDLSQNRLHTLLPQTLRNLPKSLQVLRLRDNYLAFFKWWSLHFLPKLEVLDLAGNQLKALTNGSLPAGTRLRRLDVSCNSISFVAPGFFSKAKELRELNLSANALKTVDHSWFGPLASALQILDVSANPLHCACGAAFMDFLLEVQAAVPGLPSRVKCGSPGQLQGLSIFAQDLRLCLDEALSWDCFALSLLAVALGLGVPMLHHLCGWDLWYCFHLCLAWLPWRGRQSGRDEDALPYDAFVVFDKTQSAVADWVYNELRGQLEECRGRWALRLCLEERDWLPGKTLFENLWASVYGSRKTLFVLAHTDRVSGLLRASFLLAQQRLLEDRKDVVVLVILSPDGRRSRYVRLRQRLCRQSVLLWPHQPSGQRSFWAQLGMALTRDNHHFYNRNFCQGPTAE
# TLR4 MyD88 cnf: confirmation of human TLR4-MyD88 binding inhibitors; shares compounds with TLR4 MyD88 comp; HeLa CL3-4 BLA complementation, CCF4 FRET ratio; inhibition, % at 8.4 µM; 350 compounds, 50% hits;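 active = mean inhibition across three repeat runs above about 25% carried over from the earlier screen, limit read from the data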
# BLA inhibitor ct: beta-lactamase inhibition flagged in TLR4-MyD88 counter-screen; shares compounds with TLR4 MyD88 comp; HeLa BLA reporter, CCF4 FRET ratio; inhibition, % at 8.4 µM; 350 compounds, 63% hits; AID 1237;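 active = mean inhibition over three repeats above about 26% taken from the earlier screen, limit read from the data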;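 also: HeLa cells stably expressing beta-lactamase reporter as counterscreen for TLR4-MyD88 inhibitors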
# IDE inh confirm: confirmation of human insulin-degrading enzyme inhibitors in cells; shares compounds with IDE inh; HEK cells, FAbetaB cleavage, fluorescence polarization; inhibition, % at 5.59 µM; 1,200 compounds, 51% hits;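 active = mean inhibition across triplicate wells above the cutoff set by the earlier primary insulin-degrading enzyme screen, cut at about 16% in these data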
# HEK cytotox: HEK cell cytotoxicity, counter-screen for IDE inhibitors | shares compounds with IDE inh | HEK293 cytotoxicity, ATP luminescence | inhibition, % at 5.59 µM | 1,200 compounds, 28% hits | AID 449730; in the data active = inhibition above about 22%
# TLR9-MyD88 conf: TLR9-MyD88 interaction inhibition, confirmation. shares compounds with TLR9-MyD88 block. CHO TLR9/MyD88 BLA complementation, CCF4 FRET ratio. inhibition, % at 4.98 µM. 680 compounds, 51% hits. AID 540250;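 active = mean inhibition across three repeats above about 21% taken from the earlier screen, limit read from the data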;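 also: blue over green emission ratio reports constitutive TLR9 MyD88 association via BLA complementation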
# BLA nonselective: beta-lactamase reporter inhibition, counter-screen artifact; inhibition, % at 4.98 µM; 680 compounds, 7% hits; shares compounds with TLR9-MyD88 block; CHO-BLA cells, CCF4 FRET ratio, BLA reporter;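 active = mean inhibition above a 50% cutoff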;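 also: counterscreen of TLR9-MyD88 hits on CMV-driven BLA in CHO-K1 cells; higher means less blue over green ratio so more BLA blockade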
# TLR9 CHO tox: CHO cell toxicity counter-screen for TLR9-MyD88 inhibitors; inhibition, % at 4.98 µM; 680 compounds, 39% hits; shares compounds with TLR9-MyD88 block; TLR9-MyD88 CHO cells cytotoxicity, luminescence; in the data active = inhibition above about 11%
# Numbers stand for hits; – = inactive; · = not tested or not shown. In the library only some 0.87% were active in any assay of this set; here they are far more common.
SMILES,IDE act,IDE inh,NOD2-RIPK2 inh,TLR4 MyD88 comp,TLR9-MyD88 block,TLR4 MyD88 cnf,BLA inhibitor ct,TLR9-MyD88 conf,BLA nonselective,TLR9 CHO tox,others
CCN(CC)c1ccc2cc(C(N)=O)c(=O)oc2c1,–,–,–,–,–,·,·,·,·,·,
CCN(CC)c1ccc2cc(NC(=O)CCC(=O)O)c(=O)oc2c1,–,–,78.8,58.0,68.3,60.8,82.6,49.6,56.7,–,
Oc1sc(C=Nc2ccccc2)c2ccccc12,–,25.9,–,27.2,–,–,39.3,·,·,·,IDE inh confirm=29.6;HEK cytotox=–
N#CC1=C(N)Oc2ccc3ccc(O)cc3c2C1c1cccnc1 (configuration not stated),–,–,–,–,–,·,·,·,·,·,
COc1ccc(C(=O)c2sc3nc(-c4ccccc4)ccc3c2N)cc1OC,–,–,–,36.3,33.3,38.1,57.0,43.0,–,–,
O=C1c2cccc3c(N4CCCCC4)ccc(c23)C(=O)N1c1ccc(O)cc1,–,75.0,–,31.0,–,30.1,47.7,·,·,·,IDE inh confirm=71.7;HEK cytotox=–
CCCCOC(=O)CSc1nnc(-c2cc(OC)c(OC)c(OC)c2)o1,–,–,–,25.9,–,–,–,·,·,·,
Cn1c(=O)c(NC2CCCCC2)c2c3c(cccc31)C(=O)c1ccccc1-2,–,·,–,48.2,22.2,–,48.7,–,–,–,
COc1cc(/C=C(\C#N)c2nc3ccc(C)cc3[nH]2)c([N+](=O)[O-])cc1OC,–,–,–,–,–,·,·,·,·,·,
COC(=O)Nc1sc2c(c1C(N)=O)CCCCCC2,–,–,–,26.5,–,–,–,·,·,·,
O=[N+]([O-])c1ccc(N/N=C\c2ccccc2OCc2ccccc2)cc1,–,–,–,28.5,31.2,–,49.7,22.0,–,–,
CCCCN(C)CC(O)Cn1cc(/C=C/C(=O)c2cccs2)c2ccccc21 (configuration not stated),–,–,44.1,38.8,46.5,39.0,67.8,30.1,–,–,
Cc1ccccc1NC(=O)c1nn(C)c2c1CS(=O)(=O)c1ccccc1-2,–,–,–,·,–,·,·,·,·,·,
N/C(=N\OC(=O)c1cccc(Cn2cc(C(F)(F)F)ccc2=O)c1)c1ccc(Cl)cc1,·,–,–,·,·,·,·,·,·,·,
Cc1ccc(NC(=O)/C(C#N)=C/c2cn(CC(=O)NCc3ccco3)c3ccccc23)cc1C,–,–,–,59.8,35.8,53.9,80.0,–,–,27.8,
CC(=O)Nc1ccc(-c2ccnc3c2CC(C)(C(=O)NCc2ccncc2)O3)cc1 (configuration not stated),·,·,–,·,·,·,·,·,·,·,
CC(=O)c1ccc(NS(=O)(=O)c2ccc(C)cc2)cc1,–,–,–,–,–,·,·,·,·,·,
O=C(/C=C/c1cccc(Oc2ccccc2)c1)N1CCOCC1,–,–,–,–,–,·,·,·,·,·,
Cc1ccc(CC(=O)NC2CCCc3ccccc32)cc1C (configuration not stated),–,–,–,·,–,·,·,·,·,·,
COc1cc(C(=S)N2CCOCC2)cc(OC)c1O,–,–,–,·,–,·,·,·,·,·,
COc1cccc(C2=CC(c3ccccc3)n3ncnc3N2)c1 (configuration not stated),·,–,·,–,·,·,·,·,·,·,
CC(=O)c1ccc(S(=O)(=O)N(C)CC(=O)N2CCCCCC2)cc1,–,–,–,·,–,·,·,·,·,·,
CCCn1c(N)c(N(CCOC)C(=O)c2cc3ccccc3cc2OC)c(=O)[nH]c1=O,–,–,–,·,–,·,·,·,·,·,
Fc1ccc(C2=CC(c3ccc(Br)o3)n3ncnc3N2)cc1 (configuration not stated),–,91.8,21.6,27.6,25.1,–,26.2,–,–,–,
CCCCOc1ncnc2c1[nH]c1ccccc12,–,–,–,–,–,·,·,·,·,·,
SMILES,IDE act,IDE inh,NOD2-RIPK2 inh,TLR4 MyD88 comp,TLR9-MyD88 block,TLR4 MyD88 cnf,BLA inhibitor ct,TLR9-MyD88 conf,BLA nonselective,TLR9 CHO tox,others
O=C(NC(Cc1ccccc1)C(=O)Oc1ccc2c(C(F)(F)F)cc(=O)oc2c1)OCc1ccccc1 (configuration not stated),–,–,70.8,39.3,58.6,32.3,67.2,33.9,–,–,
S=c1sc2c(Cl)ncnc2n1-c1ccccc1,–,·,53.5,52.0,28.8,47.4,26.1,26.3,–,24.9,
OCCNc1c2ccccc2nc2c(F)c(F)c(F)c(F)c12,–,–,–,69.4,31.9,83.8,106.7,42.7,–,82.1,
Cc1cc(N2CCN(C(C(=O)NC3CCCC3)C(C)C)CC2)c2ccccc2n1 (configuration not stated),·,·,–,·,·,·,·,·,·,·,
CCN(CC)c1ccc(/C=C(/C#N)c2nc3ccc(C)cc3[nH]2)c(OC(C)C)c1,–,136.2,34.3,35.2,22.7,–,35.5,20.9,–,–,IDE inh confirm=152.4;HEK cytotox=23.1
CC(C)N1CC(C(=O)Nc2ccc(F)c(Cl)c2)CC1=O (configuration not stated),–,–,–,·,–,·,·,·,·,·,
N#CCN1CCC2(O)CCCCC2C1c1ccc2c(c1)OCO2 (configuration not stated),–,–,–,·,–,·,·,·,·,·,
Cc1ccc(C)c(N(CC(=O)N/N=C/c2ccc(-c3ccc([N+](=O)[O-])cc3)o2)S(=O)(=O)c2ccccc2)c1,–,–,–,54.9,–,57.5,86.5,·,·,·,
O=C(O)c1ccc(/C=C2/SC(=S)N(Cc3ccccc3)C2=O)cc1,–,·,–,·,–,·,·,·,·,·,
Cc1cccc(NC2=Nc3ccccc3N3C2=Nc2c(c(C)nn2-c2ccccc2)C3c2ccc(O)c(O)c2)c1 (configuration not stated),–,–,–,61.7,30.4,52.4,85.2,47.1,55.1,–,
COc1ccc(CS(=O)(=O)/C(Cl)=C(/Cl)C(=O)Nc2ccc(OC)nc2)cc1,–,–,73.0,25.1,31.0,–,–,32.3,–,100.3,
COc1ccc(N2C(=O)CSC2c2ccc(F)cc2)cc1 (configuration not stated),–,–,–,·,–,·,·,·,·,·,
Cc1nc2c(C#N)c(-c3ccc(Cl)cc3)ccn2n1,–,–,–,–,–,·,·,·,·,·,
COc1ccc(OC)c(CNS(=O)(=O)c2cn(C)cn2)c1,–,–,–,·,–,·,·,·,·,·,
